KDM5B inhibitor – inhibitors of human KDM5B histone demethylase | KDM5B demethylase, FDH-coupled NADH fluorescence (FDH is formaldehyde dehydrogenase) | hit rate 2.6% among 220,000 | AID 1347165 | Q9UGL1 | Potency, µM (top dose mostly 57.7 µM), actives largely listed as inhibitors; also: nearly all actives have a fitted effect of over 70% in size
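qHTS format, multiple compound concentrations. Buffer 50 mM HEPES pH 7.5/0.01% Tween-20; 200 nM KDM5BΔAP final; 10 min compound preincubation; substrate-mix levels 12.5 µM peptide, 25 µM α-KG, 0.25 mM NAD⁺; 30 min RT; ΔRFU.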
SNCA expr inh – reduces expression of the alpha-synuclein gene. HEK-293 SNCA-luciferase knock-in, luminescence, 24 h. Potency, µM (series often up to 57.2 µM), hits mostly inhibitors. hit rate 0.17% among 140,000. AID 1671194; also: nearly all actives have a fitted effect of over 45% in size
IP6K1 inh – IP6K1 kinase inhibition | hit rate 0.81% among 140,000 | activity change, % (series mostly up to about 58 µM) | Q92551 | IP6K1 kinase, ADP-Glo luminescence, 2 h; active compounds read low; in the data active = activity change below about -25%
Target sequence (Q92551 whole entry, looked up): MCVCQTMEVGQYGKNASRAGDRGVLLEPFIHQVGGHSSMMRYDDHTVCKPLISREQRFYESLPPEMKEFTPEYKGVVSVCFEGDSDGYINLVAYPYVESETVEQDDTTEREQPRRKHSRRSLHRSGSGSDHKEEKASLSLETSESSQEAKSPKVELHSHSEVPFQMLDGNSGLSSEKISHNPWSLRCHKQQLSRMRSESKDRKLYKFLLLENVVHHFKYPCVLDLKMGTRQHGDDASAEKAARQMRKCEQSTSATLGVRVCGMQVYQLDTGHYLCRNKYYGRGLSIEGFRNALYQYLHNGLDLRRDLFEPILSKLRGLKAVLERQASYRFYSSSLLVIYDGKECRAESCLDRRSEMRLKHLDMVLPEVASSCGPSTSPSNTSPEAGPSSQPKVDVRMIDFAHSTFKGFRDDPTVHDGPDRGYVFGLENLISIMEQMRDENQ
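ADP-Glo luminescence measures ADP made by human IP6K1 during a 2 h RT reaction with ATP/IP6 (mix at 1.3 mM/130 uM); top library doses 57.5 and 19.1 uM final.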
HEK293 viab – reduces viability of HEK-293 SNCA reporter cells | AID 1671193 | HEK-293-SNCA-luc viability, GF-AFC fluorescence, 24 h | hit rate 0.12% among 150,000 | Potency, µM (series often up to 57.1 µM), most hits filed as cytotoxic; also: nearly all actives have a fitted effect of over 30% in size
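Cytotoxicity counterscreen: after 24 h compound treatment of genome-edited SNCA-luciferase HEK-293 cells, live-cell protease substrate GF-AFC read by fluorescence after 30 min; activity scaled between DMSO (0%) and medium-only (-100%), curves Hill-fitted.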
Hits are given with their value; n = inactive; u = inconclusive; x = no result given; + = active, no number; [ ] = remark or other dose. Only some compounds are listed: those with a hit (about 2.9% of all), similar ones and a draw of the others. Unless noted, calls follow the shape of the dose curve; as a rule, active = well fitted curve in the direction sought with a large enough effect; inconclusive = small, poorly fitted or top-dose-only effect, or another doubt; inactive = no such curve, though single readings can be large; an effect the other way counts as inactive or inconclusive.

SMILES	KDM5B inhibitor	SNCA expr inh	IP6K1 inh	HEK293 viab
Cc1nn(C)c(C)c1-c1ccnc(NCC2COc3ccccc3O2)n1 (stereo not drawn)	u	n	n	n
CN[C@@H](CC(C)C)c1nc(-c2cccnn2)no1	n	n	n	n
O=C(c1ccccc1-c1nn[nH]n1)N1CCN(CCN2CCOCC2)CC1	n	n	n	n
O=C1CC2(CCN(Cc3ccccc3)CC2)Oc2ccccc21	35µM	n	n	n
COCCNC(=O)c1cc(C2CC2)nc2c1c(C1CCNC1)nn2C (stereo not drawn)	89µM	n	n	n
Cc1ccc([S+](=O)([O-])N2CC(=O)N(Cc3cccc(F)c3)CC(O)C2)cc1 (stereo not drawn)	x	x	n	x
O=C(NCc1nnc2ccc(-c3ccc(F)cc3)nn12)c1cccc(OC(F)(F)F)c1	u	n	n	n
O=C(NC1CCN(Cc2cccc(-c3cccs3)c2)CC1)c1ccccc1F	x	u	n	u
CCCC(C)C(=O)Nc1nnc(Cc2ccc(OC)c(OC)c2)s1 (stereo not drawn)	n	x	x	x
COc1ccc2c(c1)CCc1c-2n[nH]c1C(=O)N1CCc2nc3cc(-c4ccccc4)[nH]n3c(=O)c2C1	u	n	n	n
OCC1CN(c2ncccn2)CC12CCN(Cc1ccc3cc[nH]c3c1)CC2 (stereo not drawn)	28µM	n	n	n
N#Cc1cccc(C(=O)NCc2nnc3ccc(-c4ccc(F)cc4)nn23)c1	28µM	n	n	n
COc1cccc(-c2ccc(C(=O)NCCCn3ccnc3C(C)C)cn2)c1	28µM	n	n	n
O=C(CSc1n[nH]c(-c2cccc(Br)c2)n1)c1ccc(Cl)cc1	n	x	x	x
O=C(c1ccc2cc[nH]c2c1)N1C[C@@H](CO)[C@H](c2ccccn2)C1	u	n	n	n
C[C@@]12C(=O)OC(=O)[C@@]1(C)C1CCC2O1	x	15µM	x	u
COc1ccc(Cc2nc3nccc(-c4ccc(OC)cc4F)n3n2)cc1	28µM	n	n	n
COCCCNC(=O)C1(C)CN(C)Cc2ccc(NCc3ccccc3)nc21 (stereo not drawn)	32µM	n	n	n
Cc1ccc2[nH]c(=O)c(CCC(=O)N3CCN(CC(C)C)CC3)cc2c1	22µM	n	n	n
O=c1c2nc(-c3ccccc3)ccc2ncn1-c1ccccc1	40µM	n	n	n
O=C(NC1CCCC1)N1CC(Oc2ccccc2-c2nc(-c3ccccc3)no2)C1	28µM	u	n	n
CCn1cc(CCC(=O)NCc2ccccc2OC)c2ccccc21	u	n	n	n
CCc1ccc(N2CC(c3noc(-c4ccc(OC)nc4OC)n3)CC2=O)cc1 (stereo not drawn)	35µM	n	n	n
COc1ccc(-c2ncc3c(n2)OCCN(c2ccccc2)C3=O)cc1F	28.2µM	n	n	n
CNC(=O)CNC(=O)N1CCC(=O)N(C)c2ccccc2C(OC)C1 (stereo not drawn)	x	n	n	n
SMILES	KDM5B inhibitor	SNCA expr inh	IP6K1 inh	HEK293 viab
Cc1ccc(C(=O)N2CCCn3cc(-c4cccc(C#N)c4)nc32)cn1	28µM	n	n	n
N#Cc1ccc(CN2CCc3nc(C(=O)Nc4cccc(C(F)(F)F)c4)oc3CC2)cc1	22µM	n	n	n
CCOC(=O)[C@@H]1CN(C(=O)c2cccc3c2OC(F)(F)O3)[C@H]2c3cccc(F)c3O[C@@H]12	x	x	n	x
Nc1nc2c(c(C(=O)N[C@H](c3ccccn3)C3CC(O)C3)n1)CCCC2 (stereo partly drawn)	28µM	n	n	n
CC(Sc1nnc(-c2cccs2)n1C1CC1)C(=O)N1CCc2ccccc2C1 (stereo not drawn)	n	x	x	x
Cc1oc(C)c2c(=O)cc(-c3ccc4c(c3)OCO4)cc(OC(=O)c3cccc(Cl)c3)c12	u	n	n	n
Cc1nn(-c2ccccc2)nc1C(=O)N[C@H](C)c1onc(-c2cccnc2)c1C(=O)O	25.1µM	n	n	n
Cn1c(CNC(=O)c2cc3c(s2)CN(C2CC2)C3)nc2ccccc21	13µM	n	n	n
CN(C)C(=O)C1CCCN(c2nc3ncccc3o2)C1 (stereo not drawn)	25µM	n	n	n
Cc1cc(C(F)(F)F)nc(CNC(=O)c2ccc3cccc(F)c3n2)n1	22µM	n	n	n
CNC(=O)NC(=O)C(Cl)c1ccccc1 (stereo not drawn)	n	x	x	x
COc1cc(C(=O)Nc2ccc3nn(-c4ccc(F)cc4)nc3c2)cc(OC)c1OC	n	n	n	n
Cc1cn2nc(C(=O)N3CCCC3)cc2c(N2CCSCC2)n1	28µM	n	n	n
COc1ccc(C2CC(=O)Nc3nc(N)sc32)cc1OC (stereo not drawn)	n	x	x	x
Cc1ccc2c(Cl)cc(Cl)c(OCC(=O)NC(C)C(C)C)c2n1 (stereo not drawn)	n	x	x	x
Cc1ccccc1CN1CCC2(CC1)Cc1ccccc1CNC2=O	n	n	n	n
Cc1noc(-c2cn(C3CCN(C(=O)Cc4ccc(OC(F)(F)F)cc4)CC3)nn2)n1	n	n	n	n
COc1ccc(C(C)=O)cc1CS(=O)(=O)Cc1cccc(F)c1	n	x	x	x
CN(C)CCNC(=O)c1nc2nc(-c3ccccc3)c(-c3cccc(Cl)c3)cc2n1C	n	u	n	u
COc1ccc(-c2cc3nc4c(c(=O)n3[nH]2)CN(C(=O)NCc2ccco2)CC4)cc1	25µM	u	n	n
CN1CCC2(C1)CN(CC1CCOCC1)c1ccc(C(=O)NCCCO)cc12 (stereo not drawn)	35µM	n	n	n
COc1ncccc1-c1cnc2[nH]cc(CC(=O)Nc3cc(C)nn3C)c2c1	40µM	n	n	n
Cc1cc(Cl)ccc1NC(=O)Cn1cnc2c1c(=O)n(C)c(=O)n2C	n	x	x	x
CCn1nc(C(=O)Nc2ccc(OC)c(OCCOC)c2)c2ccccc2c1=O	n	x	x	x
O=c1cc(CN2CCN(Cc3cccc(C(F)(F)F)c3)CC2)nc2ccc(Br)cn12	n	x	x	x
SMILES	KDM5B inhibitor	SNCA expr inh	IP6K1 inh	HEK293 viab
COCCNc1ncccc1-c1cc(-c2ccccc2)nc2c(C)noc12	32µM	n	n	n
O=C(C1CC(=O)N(C2CCCC2)C1)N1CCN(c2ccc(Cl)cn2)CC1 (stereo not drawn)	32µM	n	n	n
CCC1CCCCN1CCNC(=O)c1cc2c(s1)CN(C1CCCC1)C2 (stereo not drawn)	14µM	n	n	n
O=C(N1CCCCC1)N1CCN(C2CCNCC2)C(=O)C1	89µM	n	n	n
CNC(=O)c1cc(C2CC2)nc2c1c(C1CCN(C(=O)c3cccc(OC)c3)C1)nn2C (stereo not drawn)	x	x	n	x
CNC(=O)c1cc(C2CC2)nc2c1c(C1CCN(C(=O)c3ccc(OC)cc3)CC1)nn2C	x	x	n	x
COc1ccc(Cl)cc1-n1nnc(C(=O)Nc2cc(C)ccc2C)c1C	n	x	x	x
C#CCNC(=O)c1nc(-c2ccsc2)c2cnccn12	32µM	n	n	n
COc1ccccc1-c1nc(C(=O)NCCc2ccc(Cl)cc2)n2ccncc12	79µM	n	n	n
Cc1ccc(OCc2nc(-c3ccc(C(=O)NCc4ccc(OC(C)C)cc4)cc3)oc2C)cc1	u	n	n	n

From PubChem
